# Assay outcomes from PubChem BioAssay.
# PI5P4K alpha inh – inhibitors of human PI5P4K alpha | P48426 | PI5P4Kalpha enzyme, ADP-Glo luminescence, 60 min; stronger effect = lower value | max response, % | 330,000 tested, 1.2% active; active means max response of -50% or lower; inconclusive means between -30% and -50%; inactive means -30% or higher; further: value at the top dose of about 77 µM
# Target sequence (P48426 whole entry, looked up): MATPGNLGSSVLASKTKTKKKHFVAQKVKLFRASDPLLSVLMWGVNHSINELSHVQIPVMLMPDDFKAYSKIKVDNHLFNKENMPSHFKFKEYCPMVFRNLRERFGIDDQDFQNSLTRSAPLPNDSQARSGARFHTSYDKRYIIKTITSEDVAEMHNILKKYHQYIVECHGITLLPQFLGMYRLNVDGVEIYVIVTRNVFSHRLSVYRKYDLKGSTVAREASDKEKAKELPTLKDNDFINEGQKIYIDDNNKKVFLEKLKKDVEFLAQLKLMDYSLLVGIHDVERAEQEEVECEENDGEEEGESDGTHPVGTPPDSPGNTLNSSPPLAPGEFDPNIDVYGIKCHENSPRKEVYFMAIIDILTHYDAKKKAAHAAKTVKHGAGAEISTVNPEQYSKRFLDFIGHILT
#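 Single end-point luminescence (ADP-Glo) quantified ADP from PI5P4Kalpha turnover; ATP 5 microM final, 1 h at RT, 0.1% CHAPS and 0.28 mM EGTA in HEPES pH 7.4.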
# PLK1 PBD inh – blocks phosphopeptide binding to human PLK1 polo-box domain. P53350. Plk1 PBD binding of FITC phosphopeptide, fluorescence polarization. Potency, µM, without a hit: max response, negative = inhibition, hits mostly inhibitors. 360,000 tested, 2.8% active. AID 720504; further: potency means the concentration at half of the fitted maximal effect; series mostly up to about 57 µM; nearly all actives have a fitted effect of over 65% in size
# WRN helicase inh – WRN helicase (human) inhibition; Potency, µM (top dose mostly 114 µM), for the others: at the highest dose activity change, negative = inhibition, actives largely listed as inhibitors; Q14191; WRN helicase unwinding, fluorescent forked duplex, kinetic; 360,000 tested, 0.46% active; further: potency means the concentration at half of the fitted maximal effect; nearly all actives have a fitted effect of over 55% in size
#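 Primary qHTS, 1536-well format. 20 nM WRN + compound, 15 min RT; start with 100 nM forked fluorophore/quencher duplex, 2 mM ATP (final); kinetic read ex 525/em 598 nm.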
# USP1 inh – inhibitors of human USP1/UAF1 deubiquitinase. O94782. recombinant USP1/UAF1, Ub-Rhodamine cleavage fluorescence. Potency, µM (highest dose often 57.1 µM), for inactives: at the top dose activity change, negative = inhibition, actives largely listed as inhibitors. 390,000 tested, 0.23% active; further: potency means the concentration at half of the fitted maximal effect; nearly all actives have a fitted effect of over 60% in size
#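 USP1/UAF1 complex at 1 nM was preincubated with compound for 15 min at room temperature, then Ub-Rho substrate (150nM final) was added. Fluorescence (480/540 nm) was read kinetically, 6 reads every 60 seconds.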
# USP2a block – USP2a (human) protease inhibition; O75604; USP2 core, Ub-CHOP2 coupled fluorogenic reporter, 485/531; Potency, µM (series often up to 38.3 µM), without a hit: top-dose activity change, negative = inhibition, actives largely listed as inhibitors; 330,000 tested, 0.01% active;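 further: potency means the concentration at half of the fitted maximal effect; plate controls were DMSO wells for no effect and full inhibition by NEM control for full effect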
#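 Deubiquitinase activity read as fluorescence (485/531 nm) after Ub-CHOP2 cleavage activates the enterokinase reporter on its substrate; USP2 core 10nM, Ub-CHOP2 and substrate 25nM each, 30min compound preincubation then 60min RT; data normalized to NEM, curves fitted.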
# ADP-Glo interf – counter-screen for PI5P4K inhibitors: ADP-Glo detection interference, no enzyme | Potency, µM (doses to about 76.9 µM), for the others: at the top dose activity change, negative = inhibition, usual class: inhibitors | shares compounds with PI5P4K alpha inh | ADP-Glo detection counter-screen, luciferase luminescence, no enzyme | 1,100 tested, under 10 active
# TbPYK inh – confirmation of Trypanosoma brucei pyruvate kinase inhibitors. shares compounds with PLK1 PBD inh. recombinant TbPYK, Kinase-Glo ATP luminescence. Potency, µM (series often up to 76.9 µM), inactives show at the highest dose activity change, negative = inhibition, actives largely listed as inhibitors. 890 tested, 67% active. AID 720569; further: potency means the concentration at half of the fitted maximal effect; nearly all actives have a fitted effect of over 70% in size
# TbPYK orthogonal – TbPYK inhibition, orthogonal confirmation. Potency, µM (top dose mostly 76.9 µM), inactives show at the highest dose activity change, negative = inhibition, hits mostly inhibitors. AID 720584. shares compounds with PLK1 PBD inh. recombinant TbPYK, ADP-Glo luminescence, 60 min. 890 tested, 62% active; further: potency means the concentration at half of the fitted maximal effect; nearly all actives have a fitted effect of over 75% in size
# * hit, by the source's call; ? = inconclusive; / = no result given; [ ] = remark or other dose. Hits are enriched below; roughly 3.3% of the tested compounds scored in any of these assays. Unless noted, the call rests on the fitted dose curve; in most records, active means well fitted curve in the direction sought with a large enough effect; inconclusive means small, poorly fitted or top-dose-only effect, or another doubt; inactive means no such curve, though single readings can be large; an effect the other way counts as inactive or inconclusive. Unless noted, on the % scale 0 is the no-effect control and ±100 the full control effect.
SMILES,PI5P4K alpha inh,PLK1 PBD inh,WRN helicase inh,USP1 inh,USP2a block,ADP-Glo interf,others
Cc1ccc(NC(=O)N2CCC(NC(=O)c3cccc(C)c3)CC2)cc1,-77.8*,-25.1%,-7.5%,-8.9%,0.1%,-5.1%,
CCOC(=O)C(C)(C)N(Cc1ccccc1C)S(=O)(=O)c1ccc(Cl)c([N+](=O)[O-])c1,14.9,-10.1%,-5.8%,-14.7%,-0.5%,/,TbPYK inh=2.6%;TbPYK orthogonal=2.1%
Cc1ccc(C)c(NC(=S)Nc2cccc3cnccc23)c1,-1.8,?,-2.7%[11.6 µM],?,1.8%,/,
CN(C)c1ccc2nc3ccc(=O)cc-3sc2c1,-72.7*,?,56.2µM*,-25.7%,/,?,
CC(=O)c1ccc(S(=O)(=O)Nc2cccc(-n3cnnn3)c2)cc1,-67.2*,?,56.2µM*,-6.8%,0.1%,-6.6%,
CCN(CC)c1ccc(C(=S)NCc2ccccc2)cc1,1.4,?,-5.8%,-12.9%,2.5%,/,
COc1cccc(NC(=O)NCCCSC2CCCCC2)c1,/,1.9%,-10.9%,-20.3%,-1.9%,/,
Cc1cnc(NC(=O)c2sc(Nc3ccccc3)nc2N)o1,-55.3*,-13.1%,-3.9%,-6.8%,1.1%,0.1%,
COc1ccc(CCn2c(O)cc3nn(-c4nc5ccccc5s4)c(=O)c-3c2C)cc1,-80.9*,-24.6%,?,?,?,2.7%,
Cc1ccc(N2CC(NC(=O)C3CCCCC3)CC2=O)cc1C (stereo unspecified),/,/,/,-7.0%,/,/,
CC(=O)Cn1nnc2sc(-c3ccccc3)cc2c1=O,-54.0*,-14.5%,-9.4%,1.1%,3.2%,2.5%,
Cc1cc(NC(=O)c2sc(Nc3ccc(F)cc3)nc2N)no1,-54.1*,-5.9%,-3.5%,-20.4%,1.5%,2.8%,
CC(NC(=O)c1ccnn1C)C1CCCO1 (stereo unspecified),?,-12.9%,3.3%,-0.7%,-0.3%,1.9%,
Cc1ccc(C)c(NC(=O)c2cc(S(=O)(=O)N3CCCCCC3)ccc2F)c1,/,/,/,-17.5%,/,/,
CC(=O)c1c(C)[nH]c(C(=O)OCC(=O)NNC(=O)c2ccc([N+](=O)[O-])cc2)c1C,-7.6,-15.0%,-6.1%,-11.0%,1.3%,/,
Cc1cccc(C)c1NC(=O)C(c1ccccc1)n1c(=O)c(-c2ccco2)nc2ccccc21 (stereo unspecified),-51.8*,?,-11.5%,/,/,-4.2%,
Nn1c(Cc2ccccc2)n[nH]c1=S,-2.7,0.1%,0.6%,-24.9%,-0.1%,/,
COc1ccc(C(=O)c2sc(Nc3ccccc3F)nc2N)cc1,-80.9*,-11.5%,-2.8%,-22.3%,-1.4%,-0.7%,
O=S(=O)(NCCC1=CCCCC1)c1cccc(S(=O)(=O)N2CCOCC2)c1,-62.5*,2.67µM*,-27.5%,-11.0%,3.1%,-1.6%,TbPYK inh=-0.5%;TbPYK orthogonal=-6.0%
CCCCn1cc2c(c1-c1ccc(Cl)cc1)c(=O)n(C)c(=O)n2C,/,/,/,-0.1%,/,/,
O=C(NC(=S)NNC(=O)c1ccccc1[N+](=O)[O-])c1ccc(Br)cc1,?,?,-8.7%,-24.9%,0.6%,/,TbPYK inh=?;TbPYK orthogonal=?
O=C(CCN1CCc2ccccc2C(c2ccccc2)C1)c1ccc2c(c1)OCCO2 (stereo unspecified),-54.5*,2.99µM*,44.7µM*,-20.7%,-6.6%,-10.6%,TbPYK inh=?;TbPYK orthogonal=?
Oc1cc2c(cc1C(c1ccc(Cl)c(Cl)c1)N1CCCC1)OCO2 (stereo unspecified),-74.4*,1.19µM*,?,-38.0%,2.5%,4.7%,
COc1ccccc1NC(=O)CSc1nc(O)c(C/C=C/c2ccccc2)c(=O)[nH]1,/,/,/,-2.0%,/,/,
O=C(OCC(=O)N1N=C(c2ccc(Cl)cc2)CC1c1ccco1)c1cccnc1 (stereo unspecified),-71.4*,-30.0%,?,0.0%,?,-1.1%,
SMILES,PI5P4K alpha inh,PLK1 PBD inh,WRN helicase inh,USP1 inh,USP2a block,ADP-Glo interf,others
COc1ccc(CNC(=O)CCCn2nc(C)c([N+](=O)[O-])c2C)cc1OC,?,-15.3%,-30.1%,-4.2%,6.4%,-4.0%,
Cc1ccc2nc3c(nc2c1C)CCCC3,-11.8,-7.8%,3.6%,-16.0%,1.5%,/,
COc1ccc(N2CC(C(=O)Nc3nc4ccc(S(C)(=O)=O)cc4s3)CC2=O)cc1 (stereo unspecified),-52.8*,-15.5%,-12.1%,-22.9%,-4.6%,0.6%,
CCOC(=O)C1=C(CCc2ccccc2)NC(=O)NC1c1cccc([N+](=O)[O-])c1 (stereo unspecified),-0.9,-15.3%,2.2%,-10.5%,-0.3%,/,
CCCCNC(=O)c1ccc2nc(-c3ccco3)c(-c3ccco3)nc2c1,-72.8*,21.2µM*,79.4µM*,-19.2%,-8.3%,-10.1%,
Cc1ccc(N(C)C(=O)Cn2cnc3onc(-c4ccc(F)cc4)c3c2=O)cc1C,/,/,/,-18.9%,/,/,
O=C(Oc1cccc2c(O)cccc12)c1ccco1,-54.1*,?,2.0%,-14.0%,/,-0.2%,
CC(C)(C)C1=Nn2c(nnc2-c2n[nH]c3c2CCC3)SC1,-61.1*,23.8µM*,-3.3%,-1.8%,1.3%,1.4%,TbPYK inh=10µM*;TbPYK orthogonal=10µM*
COCCn1nnnc1C(c1cc2cc(OC)c(OC)cc2[nH]c1=O)N1CCN(c2ccc(O)cc2)CC1 (stereo unspecified),-54.2*,?,?,-7.9%,-2.3%,-4.0%,TbPYK inh=6.31µM*;TbPYK orthogonal=15.8µM*
O=c1[nH]c(N2CCOCC2)cc2ccccc12,-3.1,-4.1%,14.1%,10µM*,/,-5.0%,
Cc1cccc(CNC(=O)c2cc3cc(S(=O)(=O)N4CCCCC4)ccc3n2C)c1,/,/,/,-5.3%,/,/,
COc1ccc(-c2cn(-c3ccc(C)cc3)c(S(=O)(=O)CC(=O)Nc3ccccc3)n2)cc1,/,/,/,-12.0%,/,/,
Cc1nonc1C(=O)N/N=C/c1ccc(O)c(O)c1,-17.2,0.4%,3.5%,-20.3%,2.4%,/,TbPYK inh=?;TbPYK orthogonal=4.3%
Cc1cc2[nH]c3c4ccccc4nc(C)c3c2cc1C,-51.8*,1.2%,21.9%[11.6 µM],-9.9%,/,5.9%,
CCCCC(Sc1nc2cc3c(cc2c(=O)n1CCCC(=O)NCc1ccc(OC)cc1)OCO3)C(=O)OCC (stereo unspecified),/,/,/,-5.0%,/,/,
COc1ccccc1CNC(=O)CN1N=C(c2ccccc2)CCC1=O,/,/,/,14.0%,/,/,
